Laboratory results as given in ChEMBL document CHEMBL3988442, “University of Dundee, Small-Polar-MMV Screening Library” (2021).
The campaign covered roughly 48,000 compounds. About 13,000 (27%) showed an effect of 50% or more. The list shows a part of the results.

These compounds were tested on Wolbachia pipientis (assay: Anti-Wolbachia Cell-Based Screen). Conditions: 5 µM.
Assay type: functional
Parameters: scale not given: in the data most compounds retested in dose-response had high values

| SMILES | Percent Effect |
| --- | --- |
| COc1ccc(C(=O)Nc2cnn(CC(=O)NC3CCCC3)c2)c(O)c1 | -2.411% |
| CC(C)c1nc(C2CCCN(C(=O)c3ccc4nccn4c3)C2)no1 (centres undefined) | -6.875% |
| CC(=O)c1ccc(S(=O)(=O)Nc2cnn(C3CCOCC3)c2)cc1 | 124.1% |
| CC1(C)CNC(=O)c2nc(CCN3CCC(O)CC3)[nH]c2C1 | -46.57% |
| COc1ccc(COCC(O)CNC(=O)c2cc(C)cc(C)c2)cc1 (centres undefined) | 13.74% |
| O=C(NCc1cccc(F)c1)NCC(O)c1cccc(F)c1 (centres undefined) | 96.97% |
| Cn1nnnc1SCCNC(=O)C1CCN(C(=O)C2CC2)CC1 | 0.3316% |
| CC(C)CN1C[C@@H]2CN(S(=O)(=O)c3cccs3)C[C@@H]2C1=O | -12.36% |
| Cc1ccc(O)c(CN(Cc2ccccc2)Cc2nccs2)n1 | 11.33% |
| CCn1cc(S(=O)(=O)NC2CCCN(CC3CCCCC3)C2)cn1 (centres undefined) | 19.95% |
| CCn1nc(C)c(CNC(=O)NCC(C)(O)c2ccco2)c1C (centres undefined) | -13.65% |
| Cc1noc(C)c1CN1Cc2cn(C)nc2C(COCC2CC2)C1.O=C(O)C(F)(F)F.O=C(O)C(F)(F)F (centres undefined) | 0.03565% |
| COCCN(Cc1ccc(C)cc1)Cc1nccn1C | 5.615% |
| Cn1cc(C(=O)N2CCCC(c3ncc[nH]3)C2)cn1 (centres undefined) | -9.118% |
| CN1Cc2c(C(=O)NCC3CCCO3)ncn2-c2ccccc2S1(=O)=O (centres undefined) | 113.6% |
| COc1cccc(-c2nc(CNCCc3cccnc3)cs2)c1 | 20% |
| CC(C)N(Cc1ccc(C#N)cc1)C(=O)Nc1ccccn1 | 7.153% |
| CC(CCc1ccco1)NC(=O)Nc1cc(C(F)(F)F)c[nH]c1=O (centres undefined) | -5.295% |
| CCN(CC)CCc1nc2c([nH]1)CC(c1ccc(Cl)cc1)CNC2=O (centres undefined) | -9.032% |
| CCN(Cc1ccccn1)Cc1cc(Cl)ccc1OC | -5.315% |
| Cn1ccc(C(=O)N2CCCCC23CC(=O)N(Cc2ccccc2)C3)n1 (centres undefined) | -1.004% |
| CC(=O)N1CCN(C(=O)CN2CCc3c(ncn3C3CC3)C2)CC1 | 17.74% |
| O=C(CCCc1nc(C2CC2)no1)N1CCCC(c2ccn[nH]2)C1 (centres undefined) | -3.493% |
| Cc1cc(C)n(C2CCCN(C(=O)c3c[nH]c(=O)c(Cl)c3)C2)n1 (centres undefined) | -7.23% |
| CCOC(=O)N1CCN(c2nc(CCN)nc3sc(C)c(C)c23)CC1 | -2.539% |
| Cn1ncc(N2CCC(CNC3CC(C)(C)CC(C)(C)C3)C2)cc1=O (centres undefined) | 8.981% |

| SMILES | Percent Effect |
| --- | --- |
| Cc1occc1C(=O)N1CCCC2(CCN(c3ccsc3)C2=O)C1 (centres undefined) | -9.998% |
| CCN1CCC2(C=C(C(=O)N(C)C)c3ccccc32)CC1.O=C(O)C(F)(F)F | 130.6% |
| CCOCC(=O)N1CCC[C@]2(C[C@@H](OCc3ccncc3)CO2)C1 | 2.897% |
| COc1ccc2c(c1)CCN(Cc1cscn1)CC2 | -16.58% |
| Cc1nc(CN2CCCC2Cn2cccn2)nc2ccccc12 (centres undefined) | 5.126% |
| O=C(c1cncc(F)c1)N1CCC(c2ncc[nH]2)CC1 | 103.6% |
| c1ccc(OCCN2CCC(c3nnc(-c4cccnc4)o3)CC2)cc1 | 108.1% |
| CNC(=O)CN1CC[C@H]2CN(C(=O)c3ccccc3C)C[C@H]2C1.O=C(O)C(F)(F)F | 117.7% |
| O=C(N[C@@H]1CN(CC2CC2)[C@@H]2CCCO[C@@H]21)c1cscn1.O=C(O)C(F)(F)F | 102.8% |
| CN1CCOC(C(=O)Nc2ccc3c(c2)nc(C2CC2)n3C)C1 (centres undefined) | -8.812% |
| Cc1noc(CNc2ccc(OC(F)F)cc2OC(F)F)n1 | -10.63% |
| Cc1csc(N2CCC(CCN3CCCC3=O)CC2)n1 | 99.55% |
| Cc1nc(CN(C)C(=O)C2CCC(=O)N(CCN(C)C)C2)cs1 (centres undefined) | 7.495% |
| CC(C)c1cccc(CSc2nnc(Cn3cncn3)o2)n1 | -1.93% |
| O=C(O)CSc1nnc(-c2ccn[nH]2)n1-c1ccccc1C(F)(F)F | -29.49% |
| CCNC(=O)NC[C@@H]1C=C(C)[C@H](CC(=O)NCCN(C)C)C[C@H]1C(C)C | -8.573% |
| Fc1ccc(CN2CCC(c3noc(-c4cnccn4)n3)CC2)cc1F | 155.5% |
| CNC(=O)c1cc(C2CCCN2)n[nH]1.Cl (centres undefined) | 155.4% |
| Fc1cnc(N2CCCn3c(nnc3Cn3cccc3)C2)nc1.O=C(O)C(F)(F)F | 0.8563% |
| CC1c2ncc(Cn3cccn3)n2CCN1c1ncccn1.O=C(O)C(F)(F)F (centres undefined) | 86.74% |
| CCCn1nccc1NC(=O)c1ccc(Cl)c(N2CCNC2=O)c1 | -10.44% |
| CCOc1ncccc1NC(=O)c1cc2c(s1)CCC2 | -11.29% |
| CN(C)CCN1CCC2(CCCN(Cc3cccn3C)C2)C1=O.O=C(O)C(F)(F)F.O=C(O)C(F)(F)F (centres undefined) | -29.62% |
| c1cnc(N2C[C@H]3CCC[C@@H](CN4CCCC4)[C@H]3C2)nc1 | -23.6% |
| O=C(NC[C@@H]1CCCN1)c1cc(COc2cccc(C(F)(F)F)c2)[nH]n1 | 1.903% |
| Cc1csc([C@H]2C[C@@H]3CCN(C(=O)c4ccnnc4)C[C@H]3O2)n1 | -2.379% |

| SMILES | Percent Effect |
| --- | --- |
| CCS(=O)(=O)N1CCc2c(CN(C)Cc3ccco3)cncc2C1.Cl.Cl | 0.2646% |
| FC1(F)CCN(Cc2ccncc2)CC12CCN(c1cnccn1)C2.O=C(O)C(F)(F)F.O=C(O)C(F)(F)F.O=C(O)C(F)(F)F (centres undefined) | 91.26% |
| Cc1cnc(C(=O)N2CC[C@H]3[C@@H]2CCC(=O)N3c2cccnc2)cn1.O=C(O)C(F)(F)F | 0.08604% |
| CN(C)C(CNc1c(NCc2ccco2)c(=O)c1=O)c1ccccc1 (centres undefined) | 131.6% |
| O=C(O)C(F)(F)F.O=C(c1ccc(F)cc1)N1C[C@@H]2OCCN(c3ncccn3)[C@@H]2C1 | -10.32% |
| Cc1ncc(C(=O)N2CCC(C(=O)NC3CCCC3)C2)c(C)n1 (centres undefined) | 133.9% |
| Fc1cnc(N2CCO[C@H]3[C@H](OCC4CCOCC4)CC[C@@H]32)nc1.O=C(O)C(F)(F)F | 113.1% |
| Cn1nnn(-c2ccc(NS(=O)(=O)c3ccc(F)c(Cl)c3)cc2)c1=O | -5.508% |
| O=C(O)C(F)(F)F.O=C(O)C(F)(F)F.c1cnn(Cc2cnc3n2CCN(CC2CCCCC2)C3)c1 | -2.959% |
| C[C@@H]1CN(CCOc2ccc(Cl)cc2)CC[C@@]1(O)C1CCOCC1 | 95.64% |
| CCn1nc2c(cc1=O)CN(CC(=O)N(C)c1nccs1)CC2 | -28.1% |
| CC(C)OCCN1CCC(N2CCN(C)C2=O)CC1 | 7.095% |
| Cc1nc(CNC(=O)[C@@H]2CCCN2C(=O)OC(C)(C)C)cs1 | -12.19% |
| CC(C)=CCN1CCOC(Cn2nc(C)cc2C)C1 (centres undefined) | -20.01% |
| O=C1CN(C(=O)C2CCCCC2)CC(O)CN1Cc1ccc(Cl)cc1 (centres undefined) | 110.4% |
| Cc1ccc(C(=O)Nc2ccccc2N2CCCC2)n1C | 84.28% |
| CN(C)Cc1ccnc(C2CN(CCc3ccccc3)CCO2)n1 (centres undefined) | 102.6% |
| CCNC(c1ccc(OC)cc1)c1cccnc1 (centres undefined) | -6.571% |
| Cc1cc(C)cc(C2(C(=O)N3CCCC(n4cncn4)C3)CC2)c1 (centres undefined) | 4.808% |
| Nc1cc(CCC2CN(Cc3ccc4c(c3)OCCO4)CCO2)ccn1 (centres undefined) | 90.24% |
| O=S(=O)(NCCc1nc(-c2cccnc2)n[nH]1)NCc1ccccc1 | -41.46% |
| CNC(=O)C1CCC2(CCN(c3nncs3)CC2)CO1.O=C(O)C(F)(F)F (centres undefined) | 1.191% |
| COc1cccc2c1OCC(C(=O)NCCc1nnc(N)s1)C2 (centres undefined) | 12.39% |
| CS(=O)(=O)N1CCc2sc(C(=O)NCc3ccccc3)cc21 | 99.89% |
| COc1ccc(NC(=O)CN2CCCCC2C2OCCO2)cc1 (centres undefined) | 17.05% |
| CC(C)c1nc2c(n1C)CCN(CC(=O)Nc1ccnn1C(C)C)C2 | 120.4% |

| SMILES | Percent Effect |
| --- | --- |
| COCC(=O)N1CCCC(COc2ccccc2C)C1 (centres undefined) | -17.48% |
| COCc1noc(C2(c3ccc(F)cc3)CCC2)n1 | -10.25% |
| Cc1ncc2c(n1)CN(CCOc1ccc3c(c1)CCC(=O)N3)CC2 | 3.437% |
| COc1nc2c(cc1C(=O)NCc1nc(CSC)no1)CCC2 | -10.56% |
| O=C(Nc1cccnc1)C1=Cc2ccccc2OC1 | 18.82% |
| CC(C)N1CCC(c2nnc(CN3CCCC3)n2C2CC2)CC1 | -3.352% |
| O=C(C1CCC1)N1C[C@@H]2CN(Cc3ccncc3)C(=O)[C@@H]2C1.O=C(O)C(F)(F)F | 108.5% |
| CN1CCN(C(=O)c2ncn3c2CNS(=O)(=O)c2ccccc2-3)CC1 | 3.453% |
| CCN1C(=O)CC(c2cnn(C)c2)C12CCN(C(=O)c1ccc[nH]1)CC2 (centres undefined) | 13.05% |
| Cc1cc(C)n(CC(=O)N2CCCCC2CCc2cccs2)c(=O)n1 (centres undefined) | 103.5% |
| CC(C)c1ocnc1C(=O)N1CCCC(c2ccn[nH]2)C1 (centres undefined) | -7.734% |
| O=C1CCC2(CCCN(C(=O)c3ccco3)CC2)N1 (centres undefined) | -12.15% |
| COc1ccc(CNC(=O)c2ccc(Cl)cc2F)cc1C(=O)O | 25.37% |
| CC(=O)N1CCC2(CC1)CN(C(=O)c1cccnc1)c1ccc(F)cc12.O=C(O)C(F)(F)F | 91.49% |
| CCN(Cc1nc(COC)no1)Cc1ccccc1OCC(=O)O | 10.36% |
| CN(C)c1cc2c(nn1)CCN(C(=O)c1cc3c(s1)CCCC3)C2 | 1.352% |
| Cc1cccc(OC2CCN(S(=O)(=O)Cc3cccc(F)c3)CC2)n1 | -8.664% |
| COCc1cccc(C(=O)N(C)Cc2ncc(C)c(OC)c2C)c1 | 6.137% |
| CC(C)(C)c1cnc(CN2CCC(NC(=O)CC3CCCC3)CC2)o1 | 1.419% |
| COC(=O)c1sccc1S(=O)(=O)N1CCC(Oc2ncccc2Cl)CC1 | 25.07% |
| NCCC1CN(Cc2cnc3c(-c4ccccc4)cnn3c2)CCO1 (centres undefined) | 4.404% |
| O=C(CCN1CCCO1)N1CC[C@@H](c2ccc3ccccc3c2)[C@H](O)C1 | 7.888% |
| Cc1cnn(CC2CN(CC(=O)N3CCc4ccccc43)CCO2)c1 (centres undefined) | -2.09% |
| O=C(c1cn(CC(=O)N2CCCCCC2)c2ccccc12)C1CC1 | -6.817% |
| CN(CC(F)(F)F)C(=O)CNC(=O)Cc1ccccc1O | -0.134% |
| O=C(NC1CCCc2nc(N3CCOCC3)ncc21)C1CCCC1 (centres undefined) | 122.7% |
